Test systems include SK-MEL-2 melanoma; EKVX NSCLC; SN12C renal; UO-31 renal; TK-10 renal; ACHN renal; CAKI-1 renal; A498 renal; CCRF-CEM leukemia; MOLT-4 leukemia.
Test in all cases: NCI-60 one-dose screen, 48 h (100 = growth as untreated, 0 = no growth, -100 = all killed)
Conditions in all cases: 10 µM unless noted

About 83,000 compounds went through this panel and 20% of them were active in at least one assay; those are over-represented in the sample as a whole.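 Single-dose data. Exposure time 48 hours. Values below 10 considered active.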 A number with no mark means an inactive call. Calls of active or inactive are those of the source.

For `Cc1cc(C)nc(NC(N)=NCCc2ccccc2)n1`, the growth in the assay with SK-MEL-2 melanoma was 38.4%; with EKVX NSCLC, 59.7%; in the assay on SN12C renal it was 45.1%; in the assay with UO-31 renal, 69.2%; with TK-10 renal, 75.6%; with ACHN renal it was 46.9%. Also, the growth in the assay with CAKI-1 renal was 93.6%; with A498 renal, 86.9%; in the assay with CCRF-CEM leukemia, 45.3%; with MOLT-4 leukemia it was 47.7%.
Consider `CN1CCN(CC#CCn2c3c(c4ccccc42)C[C@]2(C)[C@H]4CC[C@@H]5[C@H]6[C@H]7OC(=O)[C@@]6(CCC7(C)C)CC[C@@]5(C)[C@]4(C)CC[C@H]2C3(C)C)CC1`, for which the growth is 118% with SK-MEL-2 melanoma; 99.2% in the assay on EKVX NSCLC; 52.8% in the assay with SN12C renal; 67.2% in the assay with UO-31 renal; 161% in the assay on TK-10 renal; 91.3% in the assay on ACHN renal. Also, the growth with CAKI-1 renal is 52.4%; in the assay with A498 renal, 71.6%; with CCRF-CEM leukemia it was -0.753% (active); in the assay on MOLT-4 leukemia, 41.6%.
As to `C=C1CC[C@@H](C(=O)OC)Cc2nc(C)ccc21`, the growth is 103% in the assay on SK-MEL-2 melanoma; 99.8% in the assay with EKVX NSCLC; 96.4% with SN12C renal; 93.6% with UO-31 renal; 101% with TK-10 renal; 103% with ACHN renal. The growth in the assay with CAKI-1 renal is 90.9%; in the assay with A498 renal, 106%; with CCRF-CEM leukemia it was 102%; in the assay with MOLT-4 leukemia, 101%.
As for `COc1ccccc1-n1cnc(N)c1C(=O)c1cc(OC)c(OC)c(OC)c1`, the growth was 57.1% in the assay with SK-MEL-2 melanoma; 55.3% in the assay on EKVX NSCLC; 62.3% in the assay on SN12C renal; 55.2% in the assay on UO-31 renal; 80.8% with TK-10 renal; 58.6% in the assay with ACHN renal. The growth was 39.8% with CAKI-1 renal, 26.6% in the assay with A498 renal, 24.2% with CCRF-CEM leukemia and 50.8% with MOLT-4 leukemia.
For the compound `O=C(O)c1cccc2c1C(=O)N(c1ccc3c(c1)Cc1ccccc1-3)C2=O`, the growth is 99% with SK-MEL-2 melanoma; 111% in the assay on EKVX NSCLC; 111% in the assay with SN12C renal; 85.6% in the assay on UO-31 renal; 100% in the assay with TK-10 renal; 113% in the assay on ACHN renal. The growth in the assay with CAKI-1 renal is 109%; with A498 renal, 104%; with MOLT-4 leukemia, 101%.
Take `C/C(Cc1ccc(Cl)cc1)=C(/c1ccc(Cl)cc1)c1ccc(OCCN2CCCC2)cc1`: the growth is 105% in the assay on SK-MEL-2 melanoma; 91.2% in the assay on EKVX NSCLC; 81.6% with SN12C renal; 68.1% in the assay on UO-31 renal; 96.1% with TK-10 renal; 93.8% in the assay on ACHN renal. Besides, the results for the growth with CAKI-1 renal, in the assay with A498 renal and in the assay on MOLT-4 leukemia were 75.9%, 103% and 59.7%, respectively.
With `C=C(C)[C@@H]1CC[C@]2(C(=O)NNC(=O)c3cccnc3)CC[C@]3(C)[C@H](CC[C@@H]4[C@@]5(C)CCCNC(C)(C)[C@@H]5CC[C@]43C)[C@@H]12`, the growth with SK-MEL-2 melanoma is 100%; with EKVX NSCLC it was 94.3%; with SN12C renal, 83.7%; with UO-31 renal it was 64%; with TK-10 renal, 158%; in the assay on ACHN renal, 98.1%. Besides, the growth with CAKI-1 renal was 76%; in the assay on A498 renal, 88.1%; in the assay on MOLT-4 leukemia it was 40.1%.
As to `O=[N+]([O-])c1ccc(/C=N\Nc2ccccc2)cc1`, the growth is 49.5% with SK-MEL-2 melanoma; 76.6% with EKVX NSCLC; 87.3% with SN12C renal; 65.5% with UO-31 renal; 111% in the assay with TK-10 renal; 72.6% in the assay on ACHN renal. The results for the growth with CAKI-1 renal, in the assay on A498 renal and in the assay on MOLT-4 leukemia were 72.8%, 75.3% and 89.7%, respectively.
For `COc1cccc(-c2nn(-c3ccccc3)cc2-c2ccnc(NCCCNS(=O)(=O)c3ccc(Br)cc3)c2)c1`, the growth in the assay with SK-MEL-2 melanoma is 50.9%; in the assay on EKVX NSCLC, 66%; in the assay on SN12C renal, 57.1%; with UO-31 renal it was 21.6%; in the assay with TK-10 renal it was 55.7%; in the assay on ACHN renal, 48.3%. The growth in the assay with CAKI-1 renal was 51.1%; in the assay on A498 renal, 41.4%; in the assay on CCRF-CEM leukemia, 32.1%; in the assay on MOLT-4 leukemia it was 23.5%.
As for `COC(=O)[C@]12CC[C@@H](C)[C@H](C)[C@@H]1C1=CC[C@@H]3[C@@]4(C)CC(=O)[C@H](OC(=O)c5ccco5)[C@@]5(C)COC(=C45)C[C@@]3(C)[C@]1(C)CC2`, the growth in the assay on SK-MEL-2 melanoma is 8.78% (active); with EKVX NSCLC, 35.6%; in the assay on SN12C renal, 36%; in the assay with UO-31 renal it was 29.3%; in the assay on TK-10 renal, 38.5%; with ACHN renal it was 25.9%. For the same compound, the growth with CAKI-1 renal was 28.7%; in the assay with A498 renal, 13.1%; in the assay on CCRF-CEM leukemia, 25.1%; in the assay with MOLT-4 leukemia, 24.4%.
`O=C(/C=C/c1cccc(O)c1)c1ccccc1O`: the growth in the assay with SK-MEL-2 melanoma is 84.1%; with EKVX NSCLC, 86.9%; in the assay with SN12C renal, 83.7%; with UO-31 renal, 73.9%; in the assay on TK-10 renal, 121%; in the assay on ACHN renal it was 86.9%. In addition, the growth was 50.4% in the assay on CAKI-1 renal, 106% in the assay on A498 renal and 66.9% with MOLT-4 leukemia.
For the compound `CC[C@H](CC[C@@H](C)[C@H]1CC[C@H]2[C@@H]3/C(=C/c4cccnc4)C(=O)C4=CC(=O)CC[C@]4(C)[C@H]3CC[C@]12C)C(C)C`, the growth was 103% in the assay with SK-MEL-2 melanoma; 99% in the assay on EKVX NSCLC; 86.3% in the assay on SN12C renal; 65.4% in the assay on UO-31 renal; 112% in the assay with TK-10 renal; 93.9% in the assay on ACHN renal. The growth in the assay on CAKI-1 renal is 77.9%; with A498 renal, 98.3%; with MOLT-4 leukemia, 67.5%.
Turning to `Cn1nc(-c2ccccc2)c2c(-c3ccccc3)onc2c1=O`, the growth is 40.1% with SK-MEL-2 melanoma; 54.2% in the assay on EKVX NSCLC; 45.4% in the assay on SN12C renal; 39.6% with UO-31 renal; 53% in the assay with TK-10 renal; 58.4% in the assay on ACHN renal. The growth with CAKI-1 renal is 36.5%; in the assay on A498 renal, 24.6%; in the assay with MOLT-4 leukemia it was 42.8%.

Source of the values: PubChem BioAssay (NCI).
